Test results published in ChEMBL document CHEMBL1961873, “Compounds: GSK PKIS; Assays: Nanosyn kinase panel” (2012).

Key:
[1] = biological target: Mast/stem cell growth factor receptor Kit (Homo sapiens) (UniProt P10721); settings: at 1 µM
[2] = test system: Mast/stem cell growth factor receptor Kit (Homo sapiens), P10721 [D816V]; settings: at 0.1 µM
[3] = test system: Mast/stem cell growth factor receptor Kit (Homo sapiens), P10721 [D816V]; settings: at 1 µM
[4] = test system: Mast/stem cell growth factor receptor Kit (Homo sapiens), P10721 [T670I]; settings: at 0.1 µM
Mast/stem cell growth factor receptor Kit (Homo sapiens), P10721 [T670I], sequence (P10721 whole entry T670I): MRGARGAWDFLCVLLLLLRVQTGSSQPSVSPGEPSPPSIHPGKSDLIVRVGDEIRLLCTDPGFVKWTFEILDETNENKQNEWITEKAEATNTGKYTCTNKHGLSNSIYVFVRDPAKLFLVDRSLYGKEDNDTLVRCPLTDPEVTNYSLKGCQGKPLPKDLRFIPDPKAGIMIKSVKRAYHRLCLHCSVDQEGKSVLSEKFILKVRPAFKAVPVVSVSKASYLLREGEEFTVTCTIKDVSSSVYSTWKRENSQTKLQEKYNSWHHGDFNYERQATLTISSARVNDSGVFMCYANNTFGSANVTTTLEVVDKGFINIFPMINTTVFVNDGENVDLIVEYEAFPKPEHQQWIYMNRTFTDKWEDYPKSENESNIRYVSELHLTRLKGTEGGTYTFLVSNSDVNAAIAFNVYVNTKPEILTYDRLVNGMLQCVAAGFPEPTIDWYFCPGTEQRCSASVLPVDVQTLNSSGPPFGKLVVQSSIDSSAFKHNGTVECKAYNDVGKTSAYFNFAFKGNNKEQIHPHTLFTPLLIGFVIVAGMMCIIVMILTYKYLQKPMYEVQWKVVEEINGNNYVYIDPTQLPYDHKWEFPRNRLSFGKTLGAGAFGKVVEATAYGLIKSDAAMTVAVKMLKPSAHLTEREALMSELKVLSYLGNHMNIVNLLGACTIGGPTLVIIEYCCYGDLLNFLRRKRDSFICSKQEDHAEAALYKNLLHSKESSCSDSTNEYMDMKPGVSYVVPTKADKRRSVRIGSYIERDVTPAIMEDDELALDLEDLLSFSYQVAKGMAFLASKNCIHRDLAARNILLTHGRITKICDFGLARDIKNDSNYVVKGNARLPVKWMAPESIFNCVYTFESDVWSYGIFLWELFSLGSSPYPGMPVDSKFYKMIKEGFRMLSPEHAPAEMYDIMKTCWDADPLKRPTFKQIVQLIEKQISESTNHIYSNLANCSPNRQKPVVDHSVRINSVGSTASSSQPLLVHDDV

[5] = test system: Mast/stem cell growth factor receptor Kit (Homo sapiens), P10721 [T670I]; settings: at 1 µM
[6] = test system: Mast/stem cell growth factor receptor Kit (Homo sapiens), P10721 [V560G]; settings: at 0.1 µM
Mast/stem cell growth factor receptor Kit (Homo sapiens), P10721 [V560G], sequence (P10721 whole entry V560G): as the sequence (P10721 whole entry T670I) above, with V560G, I670T counted along it

[7] = test system: Mast/stem cell growth factor receptor Kit (Homo sapiens), P10721 [V560G]; settings: at 1 µM
[8] = biological target: Tyrosine-protein kinase Lck (Homo sapiens) (UniProt P06239); settings: at 0.1 µM
Tyrosine-protein kinase Lck (Homo sapiens), sequence (P06239 2-509 limits assumed): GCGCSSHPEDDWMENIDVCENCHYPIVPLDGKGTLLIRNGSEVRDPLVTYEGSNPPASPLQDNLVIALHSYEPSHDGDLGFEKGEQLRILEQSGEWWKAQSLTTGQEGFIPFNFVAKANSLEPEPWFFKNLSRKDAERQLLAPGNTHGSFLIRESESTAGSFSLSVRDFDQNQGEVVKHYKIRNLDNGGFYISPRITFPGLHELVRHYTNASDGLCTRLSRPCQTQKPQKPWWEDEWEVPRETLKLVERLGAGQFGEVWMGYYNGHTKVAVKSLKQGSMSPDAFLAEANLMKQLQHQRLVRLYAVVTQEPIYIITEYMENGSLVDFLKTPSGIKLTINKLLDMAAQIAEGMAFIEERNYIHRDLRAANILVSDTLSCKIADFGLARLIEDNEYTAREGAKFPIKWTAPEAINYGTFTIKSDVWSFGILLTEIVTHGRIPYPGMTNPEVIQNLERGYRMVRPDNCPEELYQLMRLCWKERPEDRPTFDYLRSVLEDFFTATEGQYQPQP

[9] = biological target: Tyrosine-protein kinase Lck (Homo sapiens) (UniProt P06239); settings: at 1 µM
[10] = biological target: Leukocyte tyrosine kinase receptor (Homo sapiens) (UniProt P29376); settings: at 0.1 µM
Leukocyte tyrosine kinase receptor (Homo sapiens), sequence (P29376 whole entry): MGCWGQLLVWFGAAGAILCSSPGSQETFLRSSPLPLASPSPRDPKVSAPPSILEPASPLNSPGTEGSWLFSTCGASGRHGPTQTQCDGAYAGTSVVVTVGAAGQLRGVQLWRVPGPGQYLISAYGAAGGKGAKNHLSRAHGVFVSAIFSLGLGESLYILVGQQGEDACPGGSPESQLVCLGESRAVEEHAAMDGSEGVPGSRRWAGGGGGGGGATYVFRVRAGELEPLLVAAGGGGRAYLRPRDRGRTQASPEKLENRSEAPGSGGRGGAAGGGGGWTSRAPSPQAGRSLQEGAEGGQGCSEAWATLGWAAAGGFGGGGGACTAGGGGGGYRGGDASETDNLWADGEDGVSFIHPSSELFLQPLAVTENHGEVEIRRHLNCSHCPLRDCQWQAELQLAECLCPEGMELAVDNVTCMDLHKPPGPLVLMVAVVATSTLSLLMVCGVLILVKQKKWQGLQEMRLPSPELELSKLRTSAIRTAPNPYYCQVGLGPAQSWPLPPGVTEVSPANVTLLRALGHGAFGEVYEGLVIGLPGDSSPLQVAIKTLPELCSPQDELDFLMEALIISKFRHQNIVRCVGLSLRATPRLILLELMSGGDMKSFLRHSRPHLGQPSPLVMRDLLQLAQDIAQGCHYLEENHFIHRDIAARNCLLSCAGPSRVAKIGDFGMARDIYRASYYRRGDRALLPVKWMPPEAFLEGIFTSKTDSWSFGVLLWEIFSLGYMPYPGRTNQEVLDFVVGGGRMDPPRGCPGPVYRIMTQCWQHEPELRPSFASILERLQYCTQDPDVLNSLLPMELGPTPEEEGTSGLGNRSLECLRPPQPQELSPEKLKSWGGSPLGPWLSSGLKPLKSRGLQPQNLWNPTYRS

[11] = biological target: Leukocyte tyrosine kinase receptor (Homo sapiens) (UniProt P29376); settings: at 1 µM
[12] = biological target: Tyrosine-protein kinase Lyn (Homo sapiens) (UniProt P07948); settings: at 0.1 µM
Tyrosine-protein kinase Lyn (Homo sapiens), sequence (P07948 2-512 limits assumed): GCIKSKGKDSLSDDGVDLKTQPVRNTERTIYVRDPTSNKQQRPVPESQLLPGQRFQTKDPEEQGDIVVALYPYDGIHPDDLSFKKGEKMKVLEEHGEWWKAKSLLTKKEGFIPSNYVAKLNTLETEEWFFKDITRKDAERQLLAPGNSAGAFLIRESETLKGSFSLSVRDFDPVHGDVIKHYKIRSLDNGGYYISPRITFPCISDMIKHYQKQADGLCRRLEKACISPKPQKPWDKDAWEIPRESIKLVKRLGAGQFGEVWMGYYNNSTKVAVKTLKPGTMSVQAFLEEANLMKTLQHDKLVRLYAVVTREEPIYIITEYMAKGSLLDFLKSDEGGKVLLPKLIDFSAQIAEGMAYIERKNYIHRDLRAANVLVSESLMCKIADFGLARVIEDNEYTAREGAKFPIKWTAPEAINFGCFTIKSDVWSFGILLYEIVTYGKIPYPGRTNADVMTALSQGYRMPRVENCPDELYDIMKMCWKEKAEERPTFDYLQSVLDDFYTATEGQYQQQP

[13] = biological target: Tyrosine-protein kinase Lyn (Homo sapiens) (UniProt P07948); settings: at 1 µM
[14] = biological target: Tyrosine-protein kinase Lyn (Homo sapiens) (UniProt P07948); settings: at 0.1 µM; remark: listed apart in the source
[15] = biological target: Tyrosine-protein kinase Lyn (Homo sapiens) (UniProt P07948); settings: at 1 µM; remark: listed apart in the source
[16] = biological target: T1, Tyrosine-protein kinase Mer (Homo sapiens) (UniProt Q12866); settings: at 0.1 µM
T1 sequence (whole entry): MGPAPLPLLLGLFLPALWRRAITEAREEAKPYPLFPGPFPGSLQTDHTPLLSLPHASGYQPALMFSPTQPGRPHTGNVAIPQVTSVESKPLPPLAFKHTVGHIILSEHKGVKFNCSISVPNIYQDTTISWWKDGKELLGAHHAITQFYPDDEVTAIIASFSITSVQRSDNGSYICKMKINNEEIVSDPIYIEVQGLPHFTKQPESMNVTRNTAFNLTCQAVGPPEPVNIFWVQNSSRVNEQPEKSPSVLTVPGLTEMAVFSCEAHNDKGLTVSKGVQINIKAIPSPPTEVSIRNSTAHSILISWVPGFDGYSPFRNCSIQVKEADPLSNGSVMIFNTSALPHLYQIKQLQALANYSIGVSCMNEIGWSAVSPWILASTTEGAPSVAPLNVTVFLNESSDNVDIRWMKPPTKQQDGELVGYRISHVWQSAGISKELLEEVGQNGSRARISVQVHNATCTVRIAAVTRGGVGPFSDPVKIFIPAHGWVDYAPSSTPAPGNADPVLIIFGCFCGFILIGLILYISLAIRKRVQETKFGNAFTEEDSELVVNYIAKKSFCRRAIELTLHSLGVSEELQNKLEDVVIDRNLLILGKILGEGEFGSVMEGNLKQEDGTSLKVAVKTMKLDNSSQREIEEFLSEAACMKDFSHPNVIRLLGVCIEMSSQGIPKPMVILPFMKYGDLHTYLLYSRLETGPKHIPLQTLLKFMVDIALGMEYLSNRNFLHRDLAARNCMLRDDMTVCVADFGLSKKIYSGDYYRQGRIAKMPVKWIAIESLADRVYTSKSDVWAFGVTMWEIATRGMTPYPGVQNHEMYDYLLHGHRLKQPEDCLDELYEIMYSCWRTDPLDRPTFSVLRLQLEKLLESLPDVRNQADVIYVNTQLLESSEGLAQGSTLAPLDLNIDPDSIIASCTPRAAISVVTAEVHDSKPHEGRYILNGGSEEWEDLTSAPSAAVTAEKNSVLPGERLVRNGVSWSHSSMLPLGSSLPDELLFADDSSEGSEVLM

[17] = biological target: T1, Tyrosine-protein kinase Mer (Homo sapiens); settings: at 1 µM
[18] = biological target: Hepatocyte growth factor receptor (Homo sapiens) (UniProt P08581); settings: at 0.1 µM
Hepatocyte growth factor receptor (Homo sapiens), sequence (P08581 whole entry): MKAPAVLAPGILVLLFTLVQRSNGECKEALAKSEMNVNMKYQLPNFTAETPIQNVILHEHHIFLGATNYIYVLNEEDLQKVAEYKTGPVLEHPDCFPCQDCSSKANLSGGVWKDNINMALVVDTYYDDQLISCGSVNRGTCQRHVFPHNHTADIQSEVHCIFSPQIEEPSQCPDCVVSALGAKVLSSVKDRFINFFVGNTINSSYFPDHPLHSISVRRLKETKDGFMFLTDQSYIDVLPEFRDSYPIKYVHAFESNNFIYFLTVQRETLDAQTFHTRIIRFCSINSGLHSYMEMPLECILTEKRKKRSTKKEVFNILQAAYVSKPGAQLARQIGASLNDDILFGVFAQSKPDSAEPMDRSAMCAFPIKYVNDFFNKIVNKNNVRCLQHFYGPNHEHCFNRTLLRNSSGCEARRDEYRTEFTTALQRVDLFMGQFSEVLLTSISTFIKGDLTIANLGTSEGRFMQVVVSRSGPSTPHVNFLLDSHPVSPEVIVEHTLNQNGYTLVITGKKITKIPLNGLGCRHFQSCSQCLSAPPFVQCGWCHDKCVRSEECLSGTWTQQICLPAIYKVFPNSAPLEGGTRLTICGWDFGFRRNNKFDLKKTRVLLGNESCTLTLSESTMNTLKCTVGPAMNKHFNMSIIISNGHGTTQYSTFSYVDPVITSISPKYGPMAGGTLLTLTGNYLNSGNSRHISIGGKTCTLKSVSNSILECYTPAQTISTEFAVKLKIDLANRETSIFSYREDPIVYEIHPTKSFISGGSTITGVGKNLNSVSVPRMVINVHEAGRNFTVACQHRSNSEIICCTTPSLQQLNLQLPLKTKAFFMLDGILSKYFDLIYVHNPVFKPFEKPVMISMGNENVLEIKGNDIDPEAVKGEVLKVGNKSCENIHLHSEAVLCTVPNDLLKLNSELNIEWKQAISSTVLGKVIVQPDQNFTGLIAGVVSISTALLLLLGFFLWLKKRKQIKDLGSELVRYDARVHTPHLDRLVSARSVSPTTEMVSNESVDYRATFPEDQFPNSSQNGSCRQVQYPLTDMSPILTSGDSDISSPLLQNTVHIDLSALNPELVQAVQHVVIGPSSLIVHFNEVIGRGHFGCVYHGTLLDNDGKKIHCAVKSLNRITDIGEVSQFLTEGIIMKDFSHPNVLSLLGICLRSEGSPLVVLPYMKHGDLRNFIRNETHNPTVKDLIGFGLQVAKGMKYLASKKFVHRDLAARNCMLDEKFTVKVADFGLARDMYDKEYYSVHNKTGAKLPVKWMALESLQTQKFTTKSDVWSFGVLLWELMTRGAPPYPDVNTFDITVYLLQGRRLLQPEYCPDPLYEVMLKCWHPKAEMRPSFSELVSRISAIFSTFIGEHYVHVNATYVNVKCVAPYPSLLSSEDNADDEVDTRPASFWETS

[19] = biological target: Hepatocyte growth factor receptor (Homo sapiens) (UniProt P08581); settings: at 1 µM
[20] = biological target: T2, Muscle, skeletal receptor tyrosine-protein kinase (Homo sapiens) (UniProt O15146); settings: at 0.1 µM;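 also: values are mean inhibition of MuSK from the GSK PKIS kinase screening panel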
T2 sequence (whole entry): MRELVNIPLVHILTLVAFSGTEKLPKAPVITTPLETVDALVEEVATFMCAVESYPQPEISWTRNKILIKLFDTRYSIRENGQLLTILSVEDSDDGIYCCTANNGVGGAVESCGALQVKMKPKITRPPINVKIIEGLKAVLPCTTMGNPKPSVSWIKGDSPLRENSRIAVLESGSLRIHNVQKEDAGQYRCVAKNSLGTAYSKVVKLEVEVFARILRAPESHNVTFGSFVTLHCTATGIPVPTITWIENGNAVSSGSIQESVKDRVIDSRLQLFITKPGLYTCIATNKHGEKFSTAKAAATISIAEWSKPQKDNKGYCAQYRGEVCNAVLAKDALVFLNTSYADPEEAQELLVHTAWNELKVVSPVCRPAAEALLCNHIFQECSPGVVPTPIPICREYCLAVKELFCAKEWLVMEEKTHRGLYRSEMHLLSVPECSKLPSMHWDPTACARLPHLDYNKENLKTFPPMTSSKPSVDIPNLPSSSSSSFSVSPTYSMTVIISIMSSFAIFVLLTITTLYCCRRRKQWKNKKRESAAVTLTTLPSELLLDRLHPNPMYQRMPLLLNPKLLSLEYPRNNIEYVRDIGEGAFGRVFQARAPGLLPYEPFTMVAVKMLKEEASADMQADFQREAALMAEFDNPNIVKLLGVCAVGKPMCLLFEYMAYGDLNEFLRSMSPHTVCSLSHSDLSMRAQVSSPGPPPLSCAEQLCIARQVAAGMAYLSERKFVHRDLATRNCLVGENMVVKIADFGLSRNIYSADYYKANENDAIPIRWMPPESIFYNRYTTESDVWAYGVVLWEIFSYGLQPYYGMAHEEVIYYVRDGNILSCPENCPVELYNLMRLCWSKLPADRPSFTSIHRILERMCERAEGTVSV

Mast/stem cell growth factor receptor Kit (Homo sapiens), sequence (P10721 whole entry): as the sequence (P10721 whole entry T670I) above, with I670T counted along it
Mast/stem cell growth factor receptor Kit (Homo sapiens), P10721 [D816V], sequence (P10721 whole entry D816V): as the sequence (P10721 whole entry T670I) above, with I670T, D816V counted along it

| SMILES | inhibition [1] | inhibition [2] | inhibition [3] | inhibition [4] | inhibition [5] | inhibition [6] | inhibition [7] | inhibition [8] | inhibition [9] | inhibition [10] | inhibition [11] | inhibition [12] | inhibition [13] | inhibition [14] | inhibition [15] | inhibition [16] | inhibition [17] | inhibition [18] | inhibition [19] | inhibition [20] |
| --- | --- | --- | --- | --- | --- | --- | --- | --- | --- | --- | --- | --- | --- | --- | --- | --- | --- | --- | --- | --- |
| COC(=O)c1sc(-n2cnc3cc(OC)c(OC)cc32)cc1OCc1ccccc1C(F)(F)F | 11.8% | 2.28% | 2.88% | 4.55% | 7.23% | -0.04% | 2.01% | 4.87% | 32.2% | 5.2% | 6.79% | 9.46% | 19.6% | 6.71% | 14.7% | 1.24% | 2.08% | -0.86% | 6.35% | 15.4% |
| Cc1cccc(Nc2ncc(-c3ccccc3)o2)c1 | 89% | 1.52% | -0.48% | 4.58% | 48% | 6.79% | 53% | 3.23% | 5.7% | 3.02% | 2.88% | 3.9% | 8.28% | 2.22% | 7.24% | 3.9% | 2.26% | 3.88% | 2.78% | 0.01% |
| CC1=C(C(=O)Nc2cc(Cl)c3[nH]ncc3c2)C(c2ccc(C(F)(F)F)cc2)CC(=O)N1 (stereo not given) | 0.36% | 4.84% | 6.4% | 2.93% | 4.07% | -1.27% | -0.62% | 4.9% | 27.1% | 2.35% | 3.88% | 5.29% | 10.9% | 3.46% | 9.12% | 1.72% | 0.92% | 0.14% | 4.94% | 50.2% |
| N#Cc1c(NC(=O)c2ccc(F)cc2)sc2c1CCCC2 | 5.86% | -0.47% | 2.78% | -0.92% | 1.72% | -0.83% | 0.9% | 0.7% | 0.45% | 1.24% | 0.33% | 0.87% | 2.77% | 0.6% | 2.84% | -0.51% | 0.78% | 1% | 2.01% | 1.9% |
| Cc1ccc2c(-c3ccnc(Nc4ccccc4)n3)c(-c3ccc(F)cc3)nn2n1 | 75.7% | 1.56% | -0.04% | 0.33% | 3.98% | 1.13% | 27.9% | 15.8% | 56.9% | 2.45% | 2.78% | 10.8% | 50.1% | 8.55% | 44.4% | 3.07% | 23.9% | 1.64% | 8.18% | 3.5% |
| [O-][S+]1CCN(Cc2ccc(-c3ccc4ncnc(Nc5ccc(OCc6cccc(F)c6)c(Cl)c5)c4c3)o2)CC1 | 10.1% | 6.9% | 3.81% | 2.75% | 5.16% | -2.67% | -0.28% | 2.85% | 8.2% | 7.04% | 7.31% | 6.15% | 8.63% | 5.42% | 7.66% | 2.54% | 31% | 11.9% | 10.6% | 3.52% |
| CCNC(=O)O[C@H]1CN[C@H](C#Cc2cc3ncnc(Nc4ccc(OCc5cccc(F)c5)c(Cl)c4)c3s2)C1 | 2.58% | 2.43% | 3.63% | 2.76% | 0.45% | 0.45% | 5% | 3.42% | 3.76% | 3.21% | 2.99% | 5.67% | 3.68% | 2.23% | 1.7% | 0.26% | 7.09% | 3.78% | 1.15% | 2.4% |
| CN1CCC(n2cnc(-c3ccc(F)cc3)c2-c2ccnc(N)n2)CC1 | 9.51% | 5.49% | 7.78% | 4.69% | 3.03% | -0.68% | 3.94% | 2.45% | 13.7% | 2.54% | 4.69% | 1.99% | 10.1% | 1.43% | 6.85% | 0.51% | 6.73% | 2.36% | 0.93% | 0.53% |
| Clc1ccc(-c2nn3ncccc3c2-c2ccnc(Nc3ccccc3)n2)cc1 | 66.9% | 1.51% | -1.04% | -3.61% | 9.51% | 3.31% | 39.8% | 13.9% | 60% | 1.38% | 3.81% | 7.57% | 40.7% | 4.2% | 35.4% | 0.11% | 6.33% | 4.95% | 4.06% | 1.49% |
| CC(=O)Nc1cccc(C#Cc2cncnc2Nc2ccc(OCc3cccc(F)c3)c(Cl)c2)c1 | 2.18% | 1.33% | 0.94% | 0.96% | -0.24% | 2.26% | 5.18% | 1.97% | 3.76% | 0.86% | 0.9% | 1.26% | 1.6% | 1.1% | 0.14% | 1.62% | 2.65% | 4.11% | 1.83% | 2.39% |
| NS(=O)(=O)c1ccc(N/N=C2\C(=O)Nc3ccc4ncccc4c32)cc1 | 90.7% | 5.95% | 23.6% | 10.2% | 69.4% | 3.66% | 36.8% | 5.5% | 30.1% | 2.17% | 10.1% | 8.74% | 44.3% | 6.92% | 40% | 1.59% | 17.5% | 4.71% | 19.4% | 11.3% |
| NS(=O)(=O)c1ccc(Nc2ncc(-c3ccccc3)o2)cc1 | 88.6% | 0.49% | 2.25% | 14.9% | 58.7% | 9.24% | 52.5% | 1.77% | 6.21% | 4.12% | 6.46% | 5.4% | 12.4% | 2.72% | 9.48% | 2.4% | 5.27% | 1.7% | -0.71% | 3.44% |
| CC(C)COC(=O)c1ccc2c(c1)/C(=C/Nc1ccc(S(N)(=O)=O)cc1)C(=O)N2 | 24.6% | 2.4% | 35.2% | -2.43% | 6.53% | 2.21% | 5.62% | 0.55% | 13.9% | 0.07% | 4.2% | 2.35% | 24.3% | 0.51% | 20.4% | 2.14% | 4.37% | -4.39% | 13.3% | 7.69% |
| Fc1ccc(-c2nn3ccccc3c2-c2ccncc2)cc1 | 12.1% | -1.36% | -0.05% | -0.12% | 1.47% | -1.06% | 1.71% | 1.24% | 5.7% | 1.27% | 0.03% | 0.64% | 6.12% | 0.28% | 4.71% | 1.48% | 2.6% | -1.86% | 3.37% | 3.06% |
| c1ccc(COc2ccc(Nc3ncnc4ccc(-c5ccco5)cc34)cc2)cc1 | -0.06% | -2.23% | -0.29% | 0.67% | -1.15% | 2.08% | 1.66% | 0.84% | 4.49% | 0.59% | 1.92% | 1.51% | 2.5% | 1.39% | 1.94% | 1.57% | 12.7% | 7.46% | 2.85% | 0.09% |
